# Assay outcomes (PubChem)
# ATXN viability = Viability Counterscreen for Primary qHTS for Inhibitors of ATXN expression | AID 651635, 2014 | S2 cells (HEK-293 line with an ATXN2-luciferase reporter) viability, CellTiter-Fluor protease fluorescence, 24 h | Potency, µM (series often up to 56.7 µM), most hits filed as cytotoxic | 400,000 compounds, 0.49% hits; note: nearly all actives have a fitted effect of over 40% in size
# ATXN2 expr inh = Primary qHTS for Inhibitors of ATXN expression | Potency, µM (titrated, usually from 57 µM), without a hit: at the top dose activity change, negative = inhibition, most hits filed as inhibitors | HEK-293 ATXN2-luciferase reporter, luminescence, 24 h | AID 1745845, 2022 | 360,000 compounds, 0.72% hits; note: % is set by controls: 0 for no effect and ±100 for the full control effect; nearly all actives have a fitted effect of over 55% in size
#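 qHTS (up to 57 uM final) was run with 24 h compound exposure of reporter cells at 37 °C. Each well was multiplexed: SteadyGlo luminescence measured ATXN2-luciferase expression after a fluorogenic Gly-Phe-AFC viability readout (25 uM final).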
# TDP1 cell noCPT = qHTS for Inhibitors of human tyrosyl-DNA phosphodiesterase 1 (TDP1): qHTS in cells in absence of CPT; AID 686978, 2013; Potency, µM (series often up to 46.2 µM), inactives show top-dose activity change, negative = growth inhibition, actives largely listed as inhibitors; 420,000 compounds, 15% hits; DT40 Tdp1-/- hTDP1 cells, no CPT, ATP luminescence, 48 h; note: % is set by controls: 0 for no effect and ±100 for the full control effect; nearly all actives have a fitted effect of over 55% in size
#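 Growth kinetics read by CellTiter-Glo luminescence after ≥48 hr at 37 °C. Cells: DT40 Tdp1-/- stably carrying human TDP1, 400 per well, compound exposure in the absence of CPT (DMSO vehicle).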
# HepG2 tox = qHTS for Inhibitors of TGF-b: Cytotox Counterscreen; Potency, µM (titrated, usually from 46.1 µM), for inactives: at the top dose activity change, negative = cytotoxicity, most hits filed as cytotoxic; HepG2 CAGA-GFP viability, ATP luminescence, 18 h; 410,000 compounds, 0.76% hits; AID 588856, 2011
#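 HepG2 CAGA-GFP cells (1000/well, DMEM with 1% FBS) received compound, then TGF-beta at 500 pg/mL final, and were incubated 18 hours at 37 degrees C. Viability was read by CellTiter-Glo luminescence. Media-only wells were set as complete cell-killing and DMSO as no toxicity.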
# TGFb SMAD3 inh = qHTS for Inhibitors of TGF-b; HepG2 CAGA-GFP TGF-b/SMAD3 reporter, GFP fluorescence, 18 h; TGF-beta stimulated, 500 pg/mL final; Potency, µM (doses to about 46.1 µM), inactives show at the highest dose activity, negative = inhibition, usual class: inhibitors; 410,000 compounds, 1.2% hits; note: % is set by controls: 0 for no effect and ±100 for the full control effect; nearly all actives have a fitted effect of over 65% in size
#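 Cell-based qHTS in HEPG2 carrying a CAGA-GFP Smad reporter; compounds added before 500 pg/mL final TGF-beta, 18 h incubation at 37 degrees C, GFP fluorescence quantified per cell by imaging cytometry.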
# TDP1 cell CPT = qHTS for Inhibitors of human tyrosyl-DNA phosphodiesterase 1 (TDP1): qHTS in cells in presence of CPT | chicken DT40 Tdp1-/-;hTDP1 cells + 20 nM CPT, ATP luminescence, 48 h | Potency, µM (doses to about 46.2 µM), for the others: top-dose activity change, negative = growth inhibition, usual class: inhibitors | 420,000 compounds, 12% hits; note: % is set by controls: 0 for no effect and ±100 for the full control effect; nearly all actives have a fitted effect of over 55% in size
#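 Chicken DT40 Tdp1-/- cells stably complemented with human TDP1 were seeded at 400 cells/well in medium containing 20 nM camptothecin, exposed to pin-transferred compounds, and grown at 37 °C for at least 48 hr. Viability was read as ATP luminescence.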
# An asterisk follows results filed as active; i = inactive; ? = inconclusive; nt = no result shown; [ ] = another dose, or the depositor's remark. This is a sample that favours compounds with a hit; in the whole collection about 17% have one here. Calls come from the whole dose curve; as a rule, active = well fitted curve in the direction sought with a large enough effect; inconclusive = small, poorly fitted or top-dose-only effect, or another doubt; inactive = no such curve, though single readings can be large; an effect the other way counts as inactive or inconclusive. Potency is the fitted concentration of half-maximal effect.
SMILES,ATXN viability,ATXN2 expr inh,TDP1 cell noCPT,HepG2 tox,TGFb SMAD3 inh,TDP1 cell CPT
O=C(CN1C(=O)COc2ccc(S(=O)(=O)N3CCOCC3)cc21)NCc1ccc(F)cc1,nt,nt,-15%,-3%,0%,-15%
Cc1nnc(N2CCCC(C(=O)NCc3ccccc3F)C2)c2nn(-c3ccc(Cl)cc3)c(C)c12 (stereo not given),i,2%,?,-21%,-5%,?
Cc1ccc(-c2ccc(C(=O)Nc3cccc(F)c3)o2)c2ccccc12,i,-1%,21µM*,-19%,?,?
CCOC(=O)N1CCN(C(=O)c2cc(COc3cccc(C(C)=O)c3)on2)CC1,i,53%,?,-36%,4%,?
O=C(Oc1cccc2ccccc12)c1cc(Cl)nc2ccccc12,i,-16%,?,-1%,-8%,-26%
O=C(NC1CCN(Cc2ccccc2)CC1)c1ccccc1OCc1ccccc1Cl,i,-29%,?,-16%,?,16µM*
COc1ccc(C(C(=O)NC2CCCCC2)N(C(=O)CCl)c2ccc(OC)cc2)cc1 (stereo not given),4µM*,3.5µM*,1.5µM*,-23%,?,1.8µM*
CCCCNC(=O)c1ccccc1C(=O)NCCCC,i,-6%,29µM*,-9%,-9%,29µM*
CCC(=O)N1CCc2cc(S(=O)(=O)N3CCN(c4ccccc4)CC3)ccc21,i,nt,5%,10%,11%,-9%
COc1ccc(C(CNC(=O)c2ccc(-c3ccccc3Cl)o2)N2CCOCC2)cc1 (stereo not given),i,-1%,16µM*,0%,-2%,23µM*
O=C(Nc1ccc(CN2CCOCC2)cc1)c1ccc(Br)o1,i,nt,-16%,0%,-8%,21%
Cc1nn(-c2ccccc2)cc1/C=N/NC(N)=S,?,30%,?,2%,?,18µM*
Nc1nc(N)c(-c2cccc(C(F)(F)F)c2)c(Cc2cccc(C(F)(F)F)c2)n1,i,?,1.3µM*,8.9µM*,?,2.9µM*
CCOC(=O)c1ccc(NC(=O)CC2Nc3ccccc3NC2=O)cc1 (stereo not given),nt,2%,?,14%,5%,?
COc1ccc(C(CC(=O)Nc2ccc(C)cn2)N2Cc3ccccc3C2=O)cc1 (stereo not given),i,-4%,?,-4%,15%,9%
CCCCC(=O)Nc1cccn2ncnc12,i,-35%[11.3 µM],?,0%,1%,11%
COc1ccc(OC)c(Nc2nc(-c3sc(N)nc3C)cs2)c1,i,11%,26µM*,-6%,0%,?
O=c1cnc2cnc(Oc3ccccc3)nc2n1CCc1ccccc1,nt,nt,-18%,nt,nt,15%
COc1ccc(N2Cc3cccc(C(=O)Nc4ccc(C)cc4)c3C2=O)cc1,i,-2%,-19%,-14%,-17%,?
CCN1CCN(c2ccc(S(=O)(=O)N3CCCCC3)cc2NC(=O)/C=C/c2cccc(OC)c2OC)CC1,?,-5%,16µM*,-23%,?,?
